Test results as given in PubChem BioAssay AID2366 (The Scripps Research Institute Molecular Screening Center, 2010).
Values without a mark were called inactive.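 The calls were made as follows: active = compounds picked for the later follow-up tests because of their potency and selectivity; inactive = compounds skipped in follow-up as weaker or less selective.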

Assay: PME-1 inhibitor potency by in-gel ABPP, dose response, selectivity assay for PME-1 inhibitor project, cell lysate, mouse brain cytosol, FP-rhodamine (AID 2366)
Conditions: gel-based ABPP

Compound	IC50 [µM]
CC(C)(C)S(=O)(=O)/C(C#N)=C/c1cccn1S(=O)(=O)c1ccccc1	> 50
CS(=O)(=O)/C(C#N)=C/c1cccn1S(=O)(=O)c1ccc([N+](=O)[O-])cc1	> 50
CS(=O)(=O)/C(C#N)=C/c1cccn1S(=O)(=O)c1ccccc1	> 50
N#C/C(=C\c1cccn1S(=O)(=O)c1cccc(C#N)c1)S(=O)(=O)c1ccc(F)cc1	> 50
N#C/C(=C\c1cccn1S(=O)(=O)c1cccc([N+](=O)[O-])c1)S(=O)(=O)c1ccc(F)cc1	> 50
